Results filed as inconclusive are left out. Active and inactive are the calls of the source. How the source made its calls, unless noted: active means hit-call score of the fitted dose curve at least 0.9, where 1 is the maximum; inconclusive means response in the unintended direction; inactive means score below 0.9.

Test [1] concerns the target Retinoic acid receptor alpha (Homo sapiens) (UniProt P10276). As to the kind of experiment: ATG_DR5_RAR_CIS: Attagene CIS-FACTORIAL HepG2 Assay for human Retinoic Acid Receptor Alpha (RARE), DR5 submotif (AID 2282934; active means hit-call score of the fitted dose curve at least 0.9, where 1 is the maximum; inactive means score below 0.9;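 on AC50: reporter responds to endogenous RAR alpha beta and gamma in HepG2 not RARA alone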). The note with it: HepG2 Attagene cis-factorial RARE DR5 reporter, mRNA; actives raise or lower the signal. The procedure, abridged:
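HepG2 cells transiently transfected with multiplexed reporter units; DR5 cis-element drives reporter through endogenous transcription factors. After 24 h dosing, reporter mRNA quantified by RT-PCR, fluorescent labeling, HpaI digestion and capillary electrophoresis; bidirectional fitting versus DMSO.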

A short description of test [2]: ATG_M_19_CIS: Attagene CIS-FACTORIAL HepG2 Assay for M19 Transcription Factor (Internal Marker) (AID 2282939; active means hit-call score of the fitted dose curve at least 0.9, where 1 is the maximum; inactive means score below 0.9). The note with it: HepG2 Attagene CIS-FACTORIAL M19 internal marker reporter; actives raise or lower the signal. The procedure, abridged: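 Signals come from fluorescence of labelled reporter-specific PCR fragments resolved by capillary electrophoresis, following 24 h treatment of HepG2 cells transfected with cis-promoter reporter units; activity was fitted in both directions relative to DMSO.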

Test [3] in a line: ATG_GRE_CIS: Attagene CIS-FACTORIAL HepG2 Assay for human Glucocorticoid Response Elements (GRE) (AID 2282947; active means hit-call score of the fitted dose curve at least 0.9, where 1 is the maximum; inactive means score below 0.9). The note with it: HepG2 GRE cis-reporter, Attagene multiplex mRNA; actives raise or lower the signal. Summed up: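 Fluorescence intensity of reporter-specific cDNA fragments, separated by capillary electrophoresis, provides the signal. Constructs carry cis-regulating promoters in transiently transfected HepG2 liver cells; 24 h incubation; fitting is bidirectional against DMSO.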

Test [4] concerns the target Hepatocyte nuclear factor 6 (Homo sapiens) (UniProt Q9UBC0). As to the kind of experiment: ATG_HNF6_CIS: Attagene CIS-FACTORIAL HepG2 Assay for human Hepatocyte Nuclear Factor 6 (HNF6) (AID 2282952; active means hit-call score of the fitted dose curve at least 0.9, where 1 is the maximum; inactive means score below 0.9). The conditions noted are these: HepG2 Attagene cis-factorial HNF6 reporter transcription; actives raise or lower the signal. Summed up:
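Endogenous transcription factor activity in human HepG2 liver cells was captured through cis-regulated reporter constructs. After 24 h treatment, reporter mRNA was measured by RT-PCR with capillary electrophoresis, and activity was fitted in both directions relative to DMSO.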

Test [5] can be described thus: ATG_TGFb_CIS: Attagene CIS-FACTORIAL HepG2 Assay for human Transforming Growth Factor (TGF) (AID 2282967; active means hit-call score of the fitted dose curve at least 0.9, where 1 is the maximum; inactive means score below 0.9). The conditions noted are these: HepG2 Attagene CIS TGFb reporter, mRNA transcription; actives raise or lower the signal. Summed up:
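Bidirectional fitting relative to DMSO gave the endpoint. Underlying data: reporter mRNA from HepG2 cells carrying transiently transfected cis-regulated reporter constructs, harvested 24 h after dosing and analyzed by RT-PCR and capillary electrophoresis.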

In test [6] the target is X-box-binding protein 1 (Homo sapiens) (UniProt P17861). As to the kind of experiment: ATG_Xbp1_CIS: Attagene CIS-FACTORIAL HepG2 Assay for human X-box Binding Protein 1 (XBP1) (AID 2282972; active means hit-call score of the fitted dose curve at least 0.9, where 1 is the maximum; inactive means score below 0.9). The conditions noted are these: HepG2 XBP1 cis-element reporter, Attagene multiplex; actives raise or lower the signal. Summed up:
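Read-out: fluorescent reporter mRNA fragments resolved by capillary electrophoresis after RT-PCR. Human HepG2 liver cells carried transfected cis-promoter reporter units and were exposed to chemicals for 24 hours. Gain or loss of signal fitted relative to DMSO baseline.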

The target in test [7] is Hepatocyte nuclear factor 4-alpha (Homo sapiens) (UniProt P41235). As to the kind of experiment: ATG_HNF4a_TRANS: Attagene TRANS-FACTORIAL HepG2 Assay for human Hepatocyte Nuclear Factor 4 alpha (HNF4a) (AID 2282982). The conditions noted are these: HepG2 HNF4a transactivation reporter, mRNA readout. The procedure, abridged: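 Endpoint reflects transcriptional activation of a GAL4-UAS reporter by an HNF4a-GAL4 chimera in transfected HepG2 cells, 24 h post-dosing. Fluorescence from RT-PCR products separated by capillary electrophoresis; DMSO baseline.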

Test [8] has as its target Retinoic acid receptor RXR-alpha (Homo sapiens) (UniProt P19793). As to the kind of experiment: ATG_RXRa_TRANS: Attagene TRANS-FACTORIAL HepG2 Assay for human Retinoid X Receptor alpha (RXRa) (AID 2283012). Summed up:
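Measures exogenous chimeric NR-GAL4 activity in transfected HepG2 liver cells after 24 h of dosing. Induced reporter mRNA was detected by RT-PCR with capillary electrophoresis, and gain of signal was analysed against DMSO.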

Test [9] can be described thus: TOX21_p53_BLA_p2_viability: Viability Assessment in the Tox21 HCT-116 p53 Agonism Beta-lactamase Assay, Phase 2 (AID 2283591).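 Further: compound exposure lasted 16 h at 37 °C; actives lower the ATP signal meaning cytotoxicity.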 Summed up: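 HCT116 p53-bla cells, 4000/well, dosed after 5 h plating (217-fold dilution of DMSO stocks) and incubated 16 h at 37C. Viability taken as cellular ATP by CellTiter-Glo luminescence after 30 min RT; signal loss marks cytotoxicity.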

Test [10] concerns the target Cellular tumor antigen p53 (Homo sapiens) (UniProt P04637). As to the kind of experiment: TOX21_p53_BLA_p5_ratio: Tox21 HCT-116 p53 Agonism Beta-lactamase Assay, Ratio, Phase 5 (AID 2283599). The procedure, abridged:
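HCT-116 p53-bla cells (4000/well) plated 5 h, dosed with compound (217-fold DMSO dilution) for 16 h at 37 C; CCF4-AM substrate 2 h at room temperature. Activity is the 460/530 nm emission ratio (405 nm excitation), fitted in gain-of-signal direction versus DMSO.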

Test [11] is described as follows: TOX21_p53_BLA_p5_viability: Viability Assessment in the Tox21 HCT-116 p53 Agonism Beta-lactamase Assay, Phase 5 (AID 2283600). Summed up: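 Viability is taken from cellular ATP content, measured by luciferase luminescence in the same wells after the beta-lactamase ratio read. Cells are seeded at 4000 per well and exposed to DMSO-dissolved compounds, diluted 217-fold, for 16 h.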

Test [12] has as its target Cellular tumor antigen p53 (Homo sapiens) (UniProt P04637). As to the kind of experiment: TOX21_p53_BLA_p4_ratio: Tox21 HCT-116 p53 Agonism Beta-lactamase Assay, Ratio, Phase 4 (AID 2283601). Summed up: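 HCT-116 p53 beta-lactamase reporter cells (4000/well) preincubated 5 h, then compound (217-fold dilution of DMSO stock) for 16 h at 37C. CCF4-AM substrate added 2 h at room temperature; 460/530 nm emission ratio fitted upward versus DMSO.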

The nature of test [13]: ATG_MRE_CIS: Attagene CIS-FACTORIAL HepG2 Assay for human Metal Responsive Element (MRE) (AID 2282954; active means hit-call score of the fitted dose curve at least 0.9, where 1 is the maximum; inactive means score below 0.9). The conditions noted are these: HepG2 MRE cis-reporter transcription, Attagene multiplex; actives raise or lower the signal. Summed up: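 Measured here is mRNA induction from an MRE cis-element reporter in HepG2 after 24 h, quantified by fluorescence of labelled RT-PCR products on capillary electrophoresis; gain- and loss-of-signal fits use DMSO as baseline.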

Test [14] is described as follows: ATG_M_32_TRANS: Attagene TRANS-FACTORIAL HepG2 Assay for M32 Transcription Factor (Internal Marker) (AID 2282984).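 Further: transcript level of a background control reporter unit measured by RT-PCR and capillary electrophoresis.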 The note with it: HepG2 Attagene TRANS M32 internal marker reporter. Summed up: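 Internal-marker readout from a multiplexed transcription reporter panel. HepG2 cells were transfected with GAL4-UAS reporter units, treated 24 hours, and reporter transcript levels determined by fluorescence after RT-PCR and capillary separation.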

The nature of test [15]: ATG_NF_kB_CIS: Attagene CIS-FACTORIAL HepG2 Assay for human Nuclear Factor Kappa B (NF-kB) (AID 2282991; active means hit-call score of the fitted dose curve at least 0.9, where 1 is the maximum; inactive means score below 0.9). The note with it: HepG2 Attagene cis-factorial NF-kB reporter mRNA; actives raise or lower the signal. Summed up:
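Readout is reporter transcript level, gain or loss versus DMSO, measured 24 h post-dose via RT-PCR, fluorescent labelling and capillary electrophoresis. Human HepG2 liver cells carried transiently transfected CIS reporter constructs reflecting endogenous factors.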

Test [16] deals with human Retinoid X Receptor beta (RXRb), RXRB (gene 6257) (UniProt P28702). As to the kind of experiment: ATG_RXRb_TRANS: Attagene TRANS-FACTORIAL HepG2 Assay for human Retinoid X Receptor beta (RXRb) (AID 2283013). The procedure, abridged:
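Chimeric receptor-Gal4 activity was assessed in transiently transfected human HepG2 cells after 24 h exposure. Transcripts from GAL4-UAS reporters were quantified by fluorescent RT-PCR and capillary electrophoresis, with DMSO as negative control and baseline.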

The target of test [17] is Cellular tumor antigen p53 (Homo sapiens) (UniProt P04637). As to the kind of experiment: TOX21_p53_BLA_p2_ratio: Tox21 HCT-116 p53 Agonism Beta-lactamase Assay, Ratio, Phase 2 (AID 2283592). The procedure, abridged:
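Cleaved-to-uncleaved substrate ratio (460 vs 530 nm) measured in HCT116 cells with an inducible beta-lactamase reporter linked to p53 activity. Compounds incubated 16 h at 37C before 2 h room-temperature CCF4-AM loading.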

Test [18] shares this target. As to the kind of experiment: TOX21_p53_BLA_p3_ratio: Tox21 HCT-116 p53 Agonism Beta-lactamase Assay, Ratio, Phase 3 (AID 2283596). The procedure, abridged:
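Cells were seeded at 4000/well, rested 5 h at 37C, then dosed with DMSO compound solutions (217-fold dilution) for 16 h. CCF4-AM substrate was loaded for 2 h at room temperature, and the 460/530 nm emission ratio was fitted for gain of signal versus DMSO.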

Test [19] can be described thus: ATG_M_06_TRANS: Attagene TRANS-FACTORIAL HepG2 Assay for M06 Transcription Factor (Internal Marker) (AID 2282983). The conditions noted are these: HepG2 Attagene TRANS M06 internal marker reporter. Summed up: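 Human liver HepG2 cells bearing transiently transfected chimeric NR-GAL4 reporter units were treated with chemicals for 24 h. Total RNA was reverse-transcribed, reporter sequences amplified and labelled, then quantified by capillary electrophoresis. Activity was fitted upward relative to DMSO.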

Test [20] is described as follows: ATG_PBREM_CIS: Attagene CIS-FACTORIAL HepG2 Assay for human Phenobarbital-responsive Enhancer Module (PBREM) (AID 2282955; active means hit-call score of the fitted dose curve at least 0.9, where 1 is the maximum; inactive means score below 0.9). The conditions noted are these: HepG2 PBREM cis-reporter, Attagene multiplexed transcription; actives raise or lower the signal. The procedure, abridged: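 Endogenous transcription factor activity was read from reporter transcripts in transiently transfected human HepG2 liver cells after 24 h dosing. RT-PCR products were fluorescently labelled, HpaI-cut and sized by capillary electrophoresis; activity fitted bidirectionally against DMSO baseline.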

Chain of human Retinoid X Receptor beta (RXRb), RXRB (gene 6257) (P28702 whole entry, looked up, the tested form may be a part): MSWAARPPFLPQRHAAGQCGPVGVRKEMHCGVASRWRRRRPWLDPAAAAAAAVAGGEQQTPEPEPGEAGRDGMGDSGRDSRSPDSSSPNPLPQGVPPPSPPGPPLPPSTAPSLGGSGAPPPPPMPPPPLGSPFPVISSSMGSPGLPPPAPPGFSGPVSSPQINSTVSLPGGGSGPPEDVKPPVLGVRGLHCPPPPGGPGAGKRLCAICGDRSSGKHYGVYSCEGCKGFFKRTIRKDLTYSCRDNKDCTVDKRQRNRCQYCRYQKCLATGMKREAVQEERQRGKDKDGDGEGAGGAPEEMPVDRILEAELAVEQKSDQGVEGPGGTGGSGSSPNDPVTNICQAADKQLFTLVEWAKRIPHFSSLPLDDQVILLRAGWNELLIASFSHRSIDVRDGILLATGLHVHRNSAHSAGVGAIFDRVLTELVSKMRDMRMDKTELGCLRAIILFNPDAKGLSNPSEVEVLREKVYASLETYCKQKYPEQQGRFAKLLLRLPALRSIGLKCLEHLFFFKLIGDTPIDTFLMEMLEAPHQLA
Chain of X-box-binding protein 1 (Homo sapiens) (P17861 whole entry, looked up, the tested form may be a part): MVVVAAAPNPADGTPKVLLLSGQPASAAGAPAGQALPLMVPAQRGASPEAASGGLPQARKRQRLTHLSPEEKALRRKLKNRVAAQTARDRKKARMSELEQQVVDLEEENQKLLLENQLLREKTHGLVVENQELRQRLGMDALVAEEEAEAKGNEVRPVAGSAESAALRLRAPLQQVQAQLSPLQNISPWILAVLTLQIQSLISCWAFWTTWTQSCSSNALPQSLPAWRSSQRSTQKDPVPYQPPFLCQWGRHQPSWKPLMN
Chain of Hepatocyte nuclear factor 4-alpha (Homo sapiens) (P41235 whole entry, looked up, the tested form may be a part): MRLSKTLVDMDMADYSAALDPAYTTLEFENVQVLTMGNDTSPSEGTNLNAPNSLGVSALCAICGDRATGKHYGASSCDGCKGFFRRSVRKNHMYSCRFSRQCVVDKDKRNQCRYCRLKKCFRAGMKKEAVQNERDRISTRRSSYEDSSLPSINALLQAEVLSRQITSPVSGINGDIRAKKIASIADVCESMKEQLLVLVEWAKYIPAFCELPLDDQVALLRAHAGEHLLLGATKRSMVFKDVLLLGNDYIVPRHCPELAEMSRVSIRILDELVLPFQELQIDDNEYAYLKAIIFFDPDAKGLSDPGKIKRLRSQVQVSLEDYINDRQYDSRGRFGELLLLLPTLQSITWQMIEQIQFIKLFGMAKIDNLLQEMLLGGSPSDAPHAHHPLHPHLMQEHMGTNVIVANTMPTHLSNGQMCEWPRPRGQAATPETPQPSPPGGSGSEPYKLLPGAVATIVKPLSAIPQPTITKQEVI
Chain of Retinoic acid receptor RXR-alpha (Homo sapiens) (P19793 whole entry, looked up, the tested form may be a part): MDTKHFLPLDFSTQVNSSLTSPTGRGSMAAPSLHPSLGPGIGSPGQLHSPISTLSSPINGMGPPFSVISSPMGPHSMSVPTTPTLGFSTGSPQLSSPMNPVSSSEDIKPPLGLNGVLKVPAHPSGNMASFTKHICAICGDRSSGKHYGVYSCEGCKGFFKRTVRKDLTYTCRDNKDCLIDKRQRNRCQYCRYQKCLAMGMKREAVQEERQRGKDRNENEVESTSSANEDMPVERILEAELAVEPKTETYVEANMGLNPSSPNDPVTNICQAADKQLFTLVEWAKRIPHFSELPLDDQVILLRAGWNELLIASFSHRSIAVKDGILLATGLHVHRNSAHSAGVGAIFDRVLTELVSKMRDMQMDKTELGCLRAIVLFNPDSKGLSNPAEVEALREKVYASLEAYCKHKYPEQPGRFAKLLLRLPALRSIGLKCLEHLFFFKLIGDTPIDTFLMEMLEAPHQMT
Chain of Hepatocyte nuclear factor 6 (Homo sapiens) (Q9UBC0 whole entry, looked up): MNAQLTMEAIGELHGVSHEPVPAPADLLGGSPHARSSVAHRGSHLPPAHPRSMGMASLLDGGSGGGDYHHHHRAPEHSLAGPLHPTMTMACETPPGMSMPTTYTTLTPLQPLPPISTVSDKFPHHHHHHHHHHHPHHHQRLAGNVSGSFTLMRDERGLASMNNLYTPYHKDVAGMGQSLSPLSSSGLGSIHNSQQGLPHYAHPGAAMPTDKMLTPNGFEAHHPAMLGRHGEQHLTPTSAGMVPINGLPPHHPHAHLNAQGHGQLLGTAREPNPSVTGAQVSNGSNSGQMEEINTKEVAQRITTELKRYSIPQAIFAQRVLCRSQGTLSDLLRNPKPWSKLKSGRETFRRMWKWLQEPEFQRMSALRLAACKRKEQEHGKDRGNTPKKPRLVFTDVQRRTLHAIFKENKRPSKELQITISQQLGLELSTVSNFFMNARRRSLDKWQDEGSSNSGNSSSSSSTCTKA
Chain of Cellular tumor antigen p53 (Homo sapiens) (P04637 whole entry, looked up): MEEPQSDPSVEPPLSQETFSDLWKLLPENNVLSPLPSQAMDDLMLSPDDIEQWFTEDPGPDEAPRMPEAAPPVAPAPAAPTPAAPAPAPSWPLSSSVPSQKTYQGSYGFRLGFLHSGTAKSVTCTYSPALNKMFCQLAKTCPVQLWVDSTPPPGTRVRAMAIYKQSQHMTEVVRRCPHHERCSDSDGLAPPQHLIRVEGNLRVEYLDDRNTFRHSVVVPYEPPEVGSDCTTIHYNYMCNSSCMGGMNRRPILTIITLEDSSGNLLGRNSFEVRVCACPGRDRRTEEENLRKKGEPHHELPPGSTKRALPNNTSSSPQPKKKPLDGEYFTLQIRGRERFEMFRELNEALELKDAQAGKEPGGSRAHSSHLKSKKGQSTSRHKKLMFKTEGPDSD
Chain of Retinoic acid receptor alpha (Homo sapiens) (P10276 whole entry, looked up): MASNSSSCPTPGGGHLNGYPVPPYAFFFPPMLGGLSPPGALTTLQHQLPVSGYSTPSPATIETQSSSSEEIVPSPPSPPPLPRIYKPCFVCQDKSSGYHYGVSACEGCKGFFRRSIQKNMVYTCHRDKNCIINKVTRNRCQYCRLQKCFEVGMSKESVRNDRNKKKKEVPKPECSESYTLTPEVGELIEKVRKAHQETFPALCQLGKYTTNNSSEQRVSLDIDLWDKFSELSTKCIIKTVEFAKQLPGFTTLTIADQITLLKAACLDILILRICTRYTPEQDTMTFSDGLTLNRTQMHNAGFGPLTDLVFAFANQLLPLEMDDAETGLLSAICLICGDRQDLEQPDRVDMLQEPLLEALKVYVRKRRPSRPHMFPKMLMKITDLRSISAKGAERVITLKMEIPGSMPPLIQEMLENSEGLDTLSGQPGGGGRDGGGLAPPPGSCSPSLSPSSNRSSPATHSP

As for `CCOC(=O)CC(=O)OCC`, the result in [1], in [2], in test [3], in [4], in test [5] and in test [6] was inactive. In addition, the call in test [7], in test [8], in test [9], in [10], in test [11] and in [12] was inactive.
For the molecule `CCCCC(CC)COC(=O)CS` (stereo not given), the call in test [1], in test [2], in test [3], in test [4], in [13] and in [6] was inactive. In addition, the molecule was called inactive in test [14], in test [15], in [8], in test [16], in test [9] and in [17]. Further, the result in test [18] and in test [12] was inactive.
For the molecule `C=C1CC[C@H]2C[C@@H]1C2(C)C`, the result in test [1], in [2], in test [13], in [5], in test [6] and in test [7] was inactive. Moreover, the molecule was classed as inactive in test [19], in [15] and in [8].
With `CCc1cc(C(N)=S)ccn1`, the molecule was classed as inactive in test [1], in [2], in test [3], in test [4], in [13] and in test [5]. In addition, the result in [7], in test [19], in test [15], in test [16], in test [9] and in test [17] was inactive. Moreover, the result in test [18], in [10], in [11] and in test [12] was inactive.
As for `Brc1ccc(Oc2ccc(Br)cc2)cc1`, the result in test [1], in test [2], in test [3], in test [20], in test [6] and in [14] was inactive. For the same molecule, the molecule was classed as inactive in test [8], in test [16], in test [9], in [17], in [18] and in test [10]. The molecule was classed as inactive in test [11] and in [12]. For the same molecule, the AC50 in test [5] was 100 µM (active).
For `Cc1cc(-n2nc3ccc(Cl)cc3n2)c(O)c(C(C)(C)C)c1`, the call in [1], in [2], in test [3], in [4], in [13] and in test [20] was inactive. The call in [5], in test [6], in test [7], in test [19], in test [8] and in test [17] was inactive. Besides, the result in test [18] and in test [10] was inactive.
For `CCC(C)C1N=C(C)C(C)S1` (stereo not given), the result in [1], in [2], in [3], in test [4], in test [13] and in test [6] was inactive. The call in test [19], in test [14], in [15], in test [8], in test [16] and in test [9] was inactive. The result in test [18], in test [10] and in test [12] was inactive.
`Cc1ccnc(N)c1`: the outcome in test [1], in [2], in test [3], in test [4], in [20] and in test [5] was inactive. The result in [6], in test [14], in test [15], in test [8], in [16] and in test [9] was inactive. For the same molecule, in test [10], the outcome was inactive.
Take `CCCCCCC1CCCC(=O)O1` (stereo not given): the molecule was classed as inactive in [1], in [2], in test [3], in test [4], in test [13] and in test [20]. Besides, the molecule was classed as inactive in test [5], in test [6], in test [7], in test [19], in [14] and in [8]. The molecule was classed as inactive in test [9], in test [17], in test [10], in test [11] and in [12].
As to `Cc1cc(O)cc(C)c1Cl`, the AC50 in test [1] is 79.6 µM (active); in [16], 48.8 µM (active). For the same molecule, the molecule was called inactive in test [2], in test [3], in test [13], in test [6], in [19] and in test [14]. The molecule was classed as inactive in test [15] and in test [8].

What is called AC50 is the concentration giving half of the maximal activity seen.

The record behind these values is PubChem BioAssay (EPA / NIEHS).
